# Source: the supplement of paper PMC8728848
# Many of the other results were omitted from the sample, so the strongest signals are more common in it than they were.
# B1: DrGRIFIN (Danio rerio), Q6DGJ1 (protein)
# chain: MTLRFEASCPDGLCPGWSVILKGETPPEASKFEINFLCDRDDRVAFHFNPRFTESDIICNSYMANRWGQEERCNHFPLGVEEPFQIEIYSDNDHFHVYIDKAKVMQYKHRVEDLKTITKLQVVNDVKISSLEITKKLFY
# Tests used:
# Assay in all cases: glycan array binding signal (z-score within array); higher = stronger binding
# Conditions in all cases: glycan notation: IUPAC condensed, linker removed
# [1] = target: Fuc(a1-2)[Gal(a1-3)]Gal(b1-3)GlcNAc
# Summary of the method: (§1)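 From the Consortium for Functional Glycomics database, 3228 arrays were curated, keeping only those whose protein sequence was available. Binding is given as a within-array Z-score averaged across arrays sharing a protein sequence and across linkers. Negative Z-scores can be read as non-binding.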
# [2] = target: Fuc(a1-2)[Gal(a1-3)]Gal(b1-3)GlcNAc(b1-2)Man(a1-3)[Fuc(a1-2)[Gal(a1-3)]Gal(b1-3)GlcNAc(b1-2)Man(a1-6)]Man(b1-4)GlcNAc(b1-4)GlcNAc
# Summary of the method: as §1
# [3] = target: Fuc(a1-2)[Gal(a1-3)]Gal(b1-3)GlcNAc(b1-3)GalNAc
# Summary of the method: as §1
# [4] = target: Fuc(a1-2)[Gal(a1-3)]Gal(b1-3)GlcNAc(b1-6)GalNAc
# Summary of the method: as §1
# [5] = target: Fuc(a1-2)[Gal(a1-3)]Gal(b1-4)Glc
# Summary of the method: as §1
# [6] = target: Fuc(a1-2)[Gal(a1-3)]Gal(b1-4)GlcNAc
# Summary of the method: as §1
# [7] = target: Fuc(a1-2)[Gal(a1-3)]Gal(b1-4)GlcNAc(b1-2)Man
# Summary of the method: as §1
# [8] = target: Fuc(a1-2)[Gal(a1-3)]Gal(b1-4)GlcNAc(b1-2)Man(a1-3)[Fuc(a1-2)[Gal(a1-3)]Gal(b1-4)GlcNAc(b1-2)Man(a1-6)]Man(b1-4)GlcNAc(b1-4)GlcNAc
# Summary of the method: as §1
# [9] = target: Fuc(a1-2)[Gal(a1-3)]Gal(b1-4)GlcNAc(b1-2)Man(a1-3)[Fuc(a1-2)[Gal(a1-3)]Gal(b1-4)GlcNAc(b1-2)Man(a1-6)]Man(b1-4)GlcNAc(b1-4)[Fuc(a1-6)]GlcNAc
# Summary of the method: as §1
# [10] = target: Fuc(a1-2)[Gal(a1-3)]Gal(b1-4)GlcNAc(b1-3)GalNAc
# Summary of the method: as §1
# [11] = target: Fuc(a1-2)[Gal(a1-3)]Gal(b1-4)GlcNAc(b1-3)[Fuc(a1-2)[Gal(a1-3)]Gal(b1-4)GlcNAc(b1-6)]GalNAc
# Summary of the method: as §1
# [12] = target: Fuc(a1-2)[Gal(a1-3)]Gal(b1-4)[Fuc(a1-3)]GlcNAc(b1-3)GalNAc
# Summary of the method: as §1
# [13] = target: Fuc(a1-2)[GalNAc(a1-3)]Gal(b1-4)GlcNAc(b1-6)GalNAc
# Summary of the method: as §1
# [14] = target: Fuc(a1-3)[Gal(b1-4)]GlcNAc(b1-6)[Gal(b1-3)GlcNAc(b1-3)]Gal(b1-4)Glc
# Summary of the method: as §1
# [15] = target: Gal(b1-3)GlcNAc(b1-2)Man(a1-3)[Gal(b1-3)GlcNAc(b1-2)Man(a1-6)]Man(b1-4)GlcNAc(b1-4)[Fuc(a1-6)]GlcNAc
# Summary of the method: as §1
# [16] = target: Gal(b1-3)GlcNAc(b1-3)Gal(b1-4)GlcNAc(b1-3)Gal(b1-4)GlcNAc(b1-2)[Gal(b1-3)GlcNAc(b1-3)Gal(b1-4)GlcNAc(b1-3)Gal(b1-4)GlcNAc(b1-6)]Man(a1-6)[Gal(b1-3)GlcNAc(b1-3)Gal(b1-4)GlcNAc(b1-3)Gal(b1-4)GlcNAc(b1-2)Man(a1-3)]Man(b1-4)GlcNAc(b1-4)[Fuc(a1-6)]GlcNAc
# Summary of the method: as §1
# [17] = target: Gal(b1-3)[Fuc(a1-4)]GlcNAc
# Summary of the method: as §1
# Gal(b1-4)Glc = target: Gal(b1-4)Glc
# Summary of the method: as §1
# Gal(b1-4)Glc6S = target: Gal(b1-4)Glc6S
# Summary of the method: as §1
# [18] = target: Gal(b1-4)GlcNAc(a1-6)Gal(b1-4)GlcNAc
# Summary of the method: as §1
# [19] = target: Gal(b1-4)GlcNAc(b1-2)Man(a1-6)[GlcNAc(b1-2)Man(a1-3)]Man(b1-4)GlcNAc(b1-4)GlcNAc
# Summary of the method: as §1
# [20] = target: Gal(b1-4)GlcNAc(b1-3)Gal(b1-4)GlcNAc(b1-2)[Gal(b1-4)GlcNAc(b1-3)Gal(b1-4)GlcNAc(b1-6)]Man(a1-6)[Gal(b1-4)GlcNAc(b1-3)Gal(b1-4)GlcNAc(b1-2)Man(a1-3)]Man(b1-4)GlcNAc(b1-4)GlcNAc
# Summary of the method: as §1
# Gal3S6S(b1-4)GlcNAc = target: Gal3S6S(b1-4)GlcNAc
# Summary of the method: as §1
# Gal3S6S(b1-4)GlcNAc6S = target: Gal3S6S(b1-4)GlcNAc6S
# Summary of the method: as §1
# Gal6S(b1-4)GlcNAc = target: Gal6S(b1-4)GlcNAc
# Summary of the method: as §1
# [21] = target: GalNAc(b1-3)Gal(a1-4)Gal(b1-4)GlcNAc(b1-3)Gal(b1-4)Glc
# Summary of the method: as §1
# GalNAc(b1-3)GlcNAc = target: GalNAc(b1-3)GlcNAc
# Summary of the method: as §1
# [22] = target: GalNAc(b1-4)GlcNAc(b1-2)Man
# Summary of the method: as §1
# GalNAc3S(b1-4)GlcNAc = target: GalNAc3S(b1-4)GlcNAc
# Summary of the method: as §1
# [23] = target: GlcNAc(a1-4)Gal(b1-4)GalNAc
# Summary of the method: as §1
# [24] = target: GlcNAc(b1-3)Gal(b1-4)GlcNAc(b1-2)Man(a1-3)[GlcNAc(b1-3)Gal(b1-4)GlcNAc(b1-2)Man(a1-6)]Man(b1-4)GlcNAc(b1-4)GlcNAc
# Summary of the method: as §1
# [25] = target: GlcNAc(b1-3)Gal(b1-4)GlcNAc(b1-3)Gal(b1-4)GlcNAc(b1-3)Gal(b1-4)GlcNAc(b1-2)[GlcNAc(b1-3)Gal(b1-4)GlcNAc(b1-3)Gal(b1-4)GlcNAc(b1-3)Gal(b1-4)GlcNAc(b1-6)]Man(a1-6)[GlcNAc(b1-3)Gal(b1-4)GlcNAc(b1-3)Gal(b1-4)GlcNAc(b1-3)Gal(b1-4)GlcNAc(b1-2)Man(a1-3)]Man(b1-4)GlcNAc(b1-4)[Fuc(a1-6)]GlcNAc
# Summary of the method: as §1
# [26] = target: GlcNAc(b1-4)Gal(b1-4)GlcNAc
# Summary of the method: as §1
# [27] = target: Man(a1-2)Man(a1-6)[Man(a1-3)]Man(a1-6)[Man(a1-2)Man(a1-2)Man(a1-3)]Man
# Summary of the method: as §1
# [28] = target: Man(a1-3)[Man(a1-6)]Man(a1-6)[Man(a1-2)Man(a1-3)]Man(b1-4)GlcNAc(b1-4)GlcNAc
# Summary of the method: as §1
# [29] = target: Neu5Ac(a2-3)Gal(b1-3)GlcNAc(b1-3)Gal(b1-3)GlcNAc
# Summary of the method: as §1
# [30] = target: Neu5Ac(a2-3)Gal(b1-3)GlcNAc(b1-3)GalNAc
# Summary of the method: as §1
# [31] = target: Neu5Ac(a2-3)Gal(b1-4)GlcNAc(b1-2)Man(a1-3)[Neu5Ac(a2-3)Gal(b1-4)GlcNAc(b1-2)Man(a1-6)]Man(b1-4)GlcNAc(b1-4)GlcNAc
# Summary of the method: as §1
# [32] = target: Neu5Ac(a2-3)Gal6S(b1-4)GlcNAc
# Summary of the method: as §1
# [33] = target: Neu5Ac(a2-6)Gal(b1-4)GlcNAc(b1-2)Man(a1-3)[Neu5Ac(a2-6)Gal(b1-4)GlcNAc(b1-2)Man(a1-6)]Man(b1-4)GlcNAc(b1-4)GlcNAc
# Summary of the method: as §1
# [34] = target: Neu5Ac(a2-6)Gal(b1-4)GlcNAc(b1-2)Man(a1-6)[Gal(b1-4)GlcNAc(b1-2)Man(a1-3)]Man(b1-4)GlcNAc(b1-4)GlcNAc
# Summary of the method: as §1
# [35] = target: Neu5Ac(a2-6)Gal(b1-4)GlcNAc(b1-2)[Neu5Ac(a2-6)Gal(b1-4)GlcNAc(b1-4)]Man(a1-3)[GlcNAc(b1-4)][Neu5Ac(a2-6)Gal(b1-4)GlcNAc(b1-2)[Neu5Ac(a2-6)Gal(b1-4)GlcNAc(b1-6)]Man(a1-6)]Man(b1-4)GlcNAc(b1-4)GlcNAc
# Summary of the method: as §1
# [36] = target: Neu5Ac(a2-6)Gal(b1-4)GlcNAc(b1-3)GalNAc
# Summary of the method: as §1
# Neu5Ac(a2-8)Neu5Ac = target: Neu5Ac(a2-8)Neu5Ac
# Summary of the method: as §1
# [37] = target: Neu5Ac(a2-8)Neu5Ac(a2-3)[GalNAc(b1-4)]Gal(b1-4)Glc
# Summary of the method: as §1
# Neu5Gc(a2-6)GalNAc = target: Neu5Gc(a2-6)GalNAc
# Summary of the method: as §1
binder,measurement,setting,value
B1,glycan array binding signal (z-score),[1],5.95
same,glycan array binding signal (z-score),[2],10.6
same,glycan array binding signal (z-score),[3],5.36
same,glycan array binding signal (z-score),[4],6.96
same,glycan array binding signal (z-score),[5],6.1
same,glycan array binding signal (z-score),[6],6.44
same,glycan array binding signal (z-score),[7],9.46
same,glycan array binding signal (z-score),[8],4.9
same,glycan array binding signal (z-score),[9],5.59
same,glycan array binding signal (z-score),[10],4.81
same,glycan array binding signal (z-score),[11],6.36
same,glycan array binding signal (z-score),[12],-0.062
same,glycan array binding signal (z-score),[13],-0.23
same,glycan array binding signal (z-score),[14],-0.109
same,glycan array binding signal (z-score),[15],-0.135
same,glycan array binding signal (z-score),[16],-0.107
same,glycan array binding signal (z-score),[17],-0.187
same,glycan array binding signal (z-score),Gal(b1-4)Glc,-0.191
same,glycan array binding signal (z-score),Gal(b1-4)Glc6S,-0.201
same,glycan array binding signal (z-score),[18],-0.172
same,glycan array binding signal (z-score),[19],-0.071
same,glycan array binding signal (z-score),[20],-0.039
same,glycan array binding signal (z-score),Gal3S6S(b1-4)GlcNAc,-0.193
same,glycan array binding signal (z-score),Gal3S6S(b1-4)GlcNAc6S,-0.097
same,glycan array binding signal (z-score),Gal6S(b1-4)GlcNAc,-0.181
same,glycan array binding signal (z-score),[21],-0.12
same,glycan array binding signal (z-score),GalNAc(b1-3)GlcNAc,-0.192
same,glycan array binding signal (z-score),[22],-0.129
same,glycan array binding signal (z-score),GalNAc3S(b1-4)GlcNAc,-0.052
same,glycan array binding signal (z-score),[23],-0.154
same,glycan array binding signal (z-score),[24],-0.132
same,glycan array binding signal (z-score),[25],-0.163
same,glycan array binding signal (z-score),[26],-0.166
same,glycan array binding signal (z-score),[27],-0.123
same,glycan array binding signal (z-score),[28],-0.189
same,glycan array binding signal (z-score),[29],-0.131
same,glycan array binding signal (z-score),[30],-0.117
same,glycan array binding signal (z-score),[31],-0.141
same,glycan array binding signal (z-score),[32],-0.179
same,glycan array binding signal (z-score),[33],-0.171
same,glycan array binding signal (z-score),[34],-0.195
same,glycan array binding signal (z-score),[35],-0.026
same,glycan array binding signal (z-score),[36],-0.217
same,glycan array binding signal (z-score),Neu5Ac(a2-8)Neu5Ac,-0.131
same,glycan array binding signal (z-score),[37],-0.146
same,glycan array binding signal (z-score),Neu5Gc(a2-6)GalNAc,-0.148
